18 compounds from PubChem BioAssay (Tox21) can be followed below.

Values joined by “and” are separate entries in the source; they are usually repeats but may differ in a detail not shown here. Equal values may be shown once. Inconclusive results are not listed. More than one record can exist for a structure, and the calls need not agree. Active and inactive are the calls of the source. Unless noted, the call rests on the fitted dose curve; in most records, active means well fitted curve in the direction sought with a large enough effect in the repeat runs; inconclusive means weak or mixed curves; inactive means no such curve, though single readings can be large; an effect the other way counts as inactive or inconclusive.

In experiment [1] the target is Acetylcholinesterase (Homo sapiens) (UniProt P22303). Kind of experiment: Acetylcholinesterase (AChE) small molecule antagonists: colormetric cell-based qHTS assay (AID 1347395; calls by dose curve; further: nearly all actives have a fitted effect of over 30% in size; further: potency means the concentration at half of the fitted maximal effect). The method, boiled down: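 Quantitative HTS in attached SH-SY5Y cells: 30 min compound exposure, then 90 min with acetylthiocholine and DTNB at 37 C; colour from thiocholine reports AChE activity.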
Chain of Acetylcholinesterase (Homo sapiens) (P22303 whole entry, looked up): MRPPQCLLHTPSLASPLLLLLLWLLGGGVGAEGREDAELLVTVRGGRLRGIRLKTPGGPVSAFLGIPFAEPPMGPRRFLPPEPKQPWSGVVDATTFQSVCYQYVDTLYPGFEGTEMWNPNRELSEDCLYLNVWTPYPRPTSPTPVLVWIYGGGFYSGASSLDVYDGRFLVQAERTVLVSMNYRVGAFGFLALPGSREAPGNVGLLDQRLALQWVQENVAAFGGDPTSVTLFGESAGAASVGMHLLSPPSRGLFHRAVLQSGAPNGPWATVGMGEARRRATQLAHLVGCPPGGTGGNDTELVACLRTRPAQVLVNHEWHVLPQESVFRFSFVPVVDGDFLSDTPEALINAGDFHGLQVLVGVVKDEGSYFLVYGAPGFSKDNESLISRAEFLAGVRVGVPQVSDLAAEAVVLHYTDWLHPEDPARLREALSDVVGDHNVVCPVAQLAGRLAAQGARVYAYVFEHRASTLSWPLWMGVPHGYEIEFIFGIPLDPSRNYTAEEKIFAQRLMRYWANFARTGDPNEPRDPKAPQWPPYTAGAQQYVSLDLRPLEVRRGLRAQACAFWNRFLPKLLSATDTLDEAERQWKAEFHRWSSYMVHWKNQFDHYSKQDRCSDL
(In general: qHTS replaces the single test concentration by a dilution series.)

For experiment [2] the target is unchanged. The experiment is described as follows: Acetylcholinesterase (AChE) small molecule antagonists: enzyme-based qHTS assay (AID 1347397; calls by dose curve; further: nearly all actives have a fitted effect of over 55% in size; further: potency means the concentration at half of the fitted maximal effect). The conditions noted are these: Potency: AChE enzyme activity inhibition. The gist of the method: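 In this quantitative HTS, compounds from the Tox21 10K collection were preincubated 30 min at ambient temperature with recombinant human AChE dispensed at 50 mU/mL. Hydrolysis of acetylthiocholine was then followed for 10 min by DTNB colour development.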

Experiment [3] has the same target. The experiment is described as follows: Acetylcholinesterase (AChE) small molecule antagonists: fluorescence cell-based qHTS assay (AID 1347398; calls by dose curve; further: nearly all actives have a fitted effect of over 50% in size; further: potency means the concentration at half of the fitted maximal effect). The conditions noted are these: Potency: AChE activity. The method, boiled down:
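Cells (SH-SY5Y) attached overnight, were dosed with compound or DMSO vehicle for 30 min at 37 C, and then incubated 40 min at room temperature with acetylthiocholine and Thiolite Green; green fluorescence indexed AChE activity.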

For experiment [4] the target is unchanged. Kind of experiment: Acetylcholinesterase (AChE) small molecule antagonists: enzyme-based qHTS assay with human liver microsomes (AID 1347399; calls by dose curve; further: nearly all actives have a fitted effect of over 60% in size; further: potency means the concentration at half of the fitted maximal effect). To be noted: Potency: qHTS inhibition. The method, boiled down: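 Recombinant human AChE (50 mU/mL in the enzyme mix) and human liver microsomes (0.25 mg/mL final) were preincubated with compound and NADPH (0.25 mg/mL final) for 30 min at 37 C. Acetylthiocholine/DTNB was then added; thiocholine was read colorimetrically after 10 min at room temperature.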

Experiment [5] concerns the target Cytochrome P450 2D6 (Homo sapiens) (UniProt P10635). The experiment is described as follows: Cytochrome P450 Family 2 Subfamily D Member 6 (CYP2D6) small molecule antagonists: luciferase reporter qHTS assay (AID 1671196). Further: nearly all actives have a fitted effect of over 50% in size. Further: potency means the concentration at half of the fitted maximal effect. The method, boiled down:
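Quantitative HTS of Tox21 chemicals against CYP2D6 using a luminescent proluciferin substrate. After NADPH addition, 1 h room-temperature reaction; luminescence recorded 20 min post detection reagent.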
(In general: Reporter assays use an easily measured gene product as a stand-in for the process of interest.)

Experiment [6] has as its target Cytochrome P450 2C19 (Homo sapiens) (UniProt P33261). The experiment is described as follows: Cytochrome P450 Family 2 Subfamily C Member 19 (CYP2C19) small molecule antagonists: luciferase reporter qHTS assay (AID 1671197). Further: nearly all actives have a fitted effect of over 65% in size. Further: potency means the concentration at half of the fitted maximal effect. The method, boiled down:
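Enzyme-substrate mix with proluciferin substrate (P450-Glo CYP2C19 system) preincubated with compounds 10 min at room temperature; NADPH regeneration solution added, 37C for 1 h; detection reagent stops reaction, luminescence read after 20 min. Ketoconazole positive control.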

In experiment [7] the target is Cytochrome P450 2C9 (Homo sapiens) (UniProt P11712). Kind of experiment: Cytochrome P450 Family 2 Subfamily C Member 9 (CYP2C9) small molecule antagonists: luciferase reporter qHTS assay (AID 1671198). Further: nearly all actives have a fitted effect of over 50% in size. Further: potency means the concentration at half of the fitted maximal effect. The method, boiled down: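 P450-Glo proluciferin substrate with CYP2C9 enzyme; 10 min RT preincubation, then NADPH regeneration 1 h at 37C; luciferin detection reagent 20 min RT, luminescence in relative luminescence units.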
Chain of Cytochrome P450 2C9 (Homo sapiens) (P11712 whole entry, looked up): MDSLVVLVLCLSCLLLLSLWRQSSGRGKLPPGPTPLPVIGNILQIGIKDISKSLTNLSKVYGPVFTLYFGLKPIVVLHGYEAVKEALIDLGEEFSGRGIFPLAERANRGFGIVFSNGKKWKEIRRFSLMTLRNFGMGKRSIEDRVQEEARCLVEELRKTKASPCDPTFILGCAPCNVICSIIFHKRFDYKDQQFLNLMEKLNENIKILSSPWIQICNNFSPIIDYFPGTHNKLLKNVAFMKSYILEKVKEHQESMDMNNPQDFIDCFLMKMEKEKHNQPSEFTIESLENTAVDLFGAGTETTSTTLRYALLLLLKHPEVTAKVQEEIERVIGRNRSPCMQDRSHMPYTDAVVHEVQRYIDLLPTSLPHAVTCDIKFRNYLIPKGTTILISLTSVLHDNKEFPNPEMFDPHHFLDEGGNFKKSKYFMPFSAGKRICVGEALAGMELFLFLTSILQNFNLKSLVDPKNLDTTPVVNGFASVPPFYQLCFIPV

Experiment [8] deals with Cytochrome P450 1A2 (Homo sapiens) (UniProt P05177). The experiment is described as follows: Cytochrome P450 Family 1 Subfamily A Member 2 (CYP1A2) small molecule antagonists: luciferase reporter qHTS assay (AID 1671199). Further: nearly all actives have a fitted effect of over 50% in size. Further: potency means the concentration at half of the fitted maximal effect. The gist of the method: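 Quantitative high-throughput format using the P450-Glo CYP1A2 system. Reaction initiated by NADPH regeneration solution, 1 h at room temperature, then stopped with detection reagent; luminescence measured 20 min later.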
Chain of Cytochrome P450 1A2 (Homo sapiens) (P05177 whole entry, looked up): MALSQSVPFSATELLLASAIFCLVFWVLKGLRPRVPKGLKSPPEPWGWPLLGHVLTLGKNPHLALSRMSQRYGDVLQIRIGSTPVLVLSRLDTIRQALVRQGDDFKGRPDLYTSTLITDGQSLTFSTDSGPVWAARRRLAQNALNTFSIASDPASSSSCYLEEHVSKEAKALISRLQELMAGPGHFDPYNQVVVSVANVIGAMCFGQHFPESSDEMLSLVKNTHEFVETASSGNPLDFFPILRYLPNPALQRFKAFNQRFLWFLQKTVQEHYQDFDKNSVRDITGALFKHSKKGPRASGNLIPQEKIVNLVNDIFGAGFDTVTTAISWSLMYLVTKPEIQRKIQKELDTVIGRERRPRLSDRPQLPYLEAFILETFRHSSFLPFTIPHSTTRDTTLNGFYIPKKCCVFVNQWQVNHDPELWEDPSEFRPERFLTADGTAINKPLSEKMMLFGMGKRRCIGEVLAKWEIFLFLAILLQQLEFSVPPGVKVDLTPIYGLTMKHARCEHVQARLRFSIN

The target of experiment [9] is Voltage-gated inwardly rectifying potassium channel KCNH2 (Homo sapiens) (UniProt Q12809). Kind of experiment: Human Ether-a-go-go-Related Gene (hERG) channel small molecule antagonists: fluorescence cell-based qHTS assay (AID 1671200). The gist of the method:
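First, 1000 cells per well are seeded and cultured overnight at 37 C. Next, FluxOR II dye is loaded for 1 h at room temperature, protected from light. After 10 more minutes, stimulus is added and fluorescence is read.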
(In general: The hERG channel carries a current that helps repolarise heart muscle cells.)

In experiment [10] the target is Cytochrome P450 3A4 (Homo sapiens) (UniProt P08684). The experiment is described as follows: Cytochrome P450 Family 3 Subfamily A Member 4 (CYP3A4) small molecule antagonists: luciferase reporter qHTS assay (AID 1671201). Further: nearly all actives have a fitted effect of over 50% in size. Further: potency means the concentration at half of the fitted maximal effect. The method, boiled down: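 Enzyme and proluciferin substrate are mixed with test chemicals for 10 min, then NADPH regeneration system drives turnover for 1 h at room temperature. A detection reagent halts the reaction; luminescence after 20 min gives relative activity.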
Chain of Cytochrome P450 3A4 (Homo sapiens) (P08684 whole entry, looked up): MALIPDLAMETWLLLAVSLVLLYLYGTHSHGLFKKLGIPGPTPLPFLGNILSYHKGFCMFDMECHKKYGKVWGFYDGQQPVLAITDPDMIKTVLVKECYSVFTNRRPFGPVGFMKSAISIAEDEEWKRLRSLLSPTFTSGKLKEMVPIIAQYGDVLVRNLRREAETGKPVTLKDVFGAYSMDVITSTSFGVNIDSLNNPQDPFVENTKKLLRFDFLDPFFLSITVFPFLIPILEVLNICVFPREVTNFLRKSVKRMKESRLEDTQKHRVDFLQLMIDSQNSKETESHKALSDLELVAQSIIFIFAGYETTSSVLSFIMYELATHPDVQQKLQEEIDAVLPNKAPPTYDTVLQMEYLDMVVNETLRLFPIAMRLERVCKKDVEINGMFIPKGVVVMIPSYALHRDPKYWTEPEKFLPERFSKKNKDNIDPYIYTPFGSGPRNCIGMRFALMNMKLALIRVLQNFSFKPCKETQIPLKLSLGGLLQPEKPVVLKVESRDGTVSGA

Chain of Cytochrome P450 2D6 (Homo sapiens) (P10635 whole entry, looked up): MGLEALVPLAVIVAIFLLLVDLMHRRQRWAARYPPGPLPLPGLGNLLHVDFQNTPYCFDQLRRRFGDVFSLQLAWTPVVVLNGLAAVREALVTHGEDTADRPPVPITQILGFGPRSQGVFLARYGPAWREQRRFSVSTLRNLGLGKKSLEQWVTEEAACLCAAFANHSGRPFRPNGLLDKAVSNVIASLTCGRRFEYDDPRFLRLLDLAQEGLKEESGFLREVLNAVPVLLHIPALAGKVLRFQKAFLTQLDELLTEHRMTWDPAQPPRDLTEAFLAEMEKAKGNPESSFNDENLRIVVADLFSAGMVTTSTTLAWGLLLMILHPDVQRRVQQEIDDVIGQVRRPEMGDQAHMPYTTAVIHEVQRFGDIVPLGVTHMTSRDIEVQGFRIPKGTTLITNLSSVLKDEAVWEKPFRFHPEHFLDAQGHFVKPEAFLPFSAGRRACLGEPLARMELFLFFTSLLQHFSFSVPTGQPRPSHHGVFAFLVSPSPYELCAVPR
Chain of Cytochrome P450 2C19 (Homo sapiens) (P33261 whole entry, looked up): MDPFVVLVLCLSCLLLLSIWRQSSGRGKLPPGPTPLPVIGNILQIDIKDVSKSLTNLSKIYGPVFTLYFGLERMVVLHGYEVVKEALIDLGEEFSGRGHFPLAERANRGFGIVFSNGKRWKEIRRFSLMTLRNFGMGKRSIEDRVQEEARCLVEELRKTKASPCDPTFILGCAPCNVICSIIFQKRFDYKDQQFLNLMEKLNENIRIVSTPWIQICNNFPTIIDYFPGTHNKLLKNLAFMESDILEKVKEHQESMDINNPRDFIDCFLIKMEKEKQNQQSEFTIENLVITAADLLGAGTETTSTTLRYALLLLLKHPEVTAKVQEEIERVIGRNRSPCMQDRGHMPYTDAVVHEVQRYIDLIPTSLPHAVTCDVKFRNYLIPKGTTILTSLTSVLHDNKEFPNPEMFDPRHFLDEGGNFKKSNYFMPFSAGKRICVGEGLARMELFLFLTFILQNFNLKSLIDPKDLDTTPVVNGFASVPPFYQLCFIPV
Chain of Voltage-gated inwardly rectifying potassium channel KCNH2 (Homo sapiens) (Q12809 whole entry, looked up): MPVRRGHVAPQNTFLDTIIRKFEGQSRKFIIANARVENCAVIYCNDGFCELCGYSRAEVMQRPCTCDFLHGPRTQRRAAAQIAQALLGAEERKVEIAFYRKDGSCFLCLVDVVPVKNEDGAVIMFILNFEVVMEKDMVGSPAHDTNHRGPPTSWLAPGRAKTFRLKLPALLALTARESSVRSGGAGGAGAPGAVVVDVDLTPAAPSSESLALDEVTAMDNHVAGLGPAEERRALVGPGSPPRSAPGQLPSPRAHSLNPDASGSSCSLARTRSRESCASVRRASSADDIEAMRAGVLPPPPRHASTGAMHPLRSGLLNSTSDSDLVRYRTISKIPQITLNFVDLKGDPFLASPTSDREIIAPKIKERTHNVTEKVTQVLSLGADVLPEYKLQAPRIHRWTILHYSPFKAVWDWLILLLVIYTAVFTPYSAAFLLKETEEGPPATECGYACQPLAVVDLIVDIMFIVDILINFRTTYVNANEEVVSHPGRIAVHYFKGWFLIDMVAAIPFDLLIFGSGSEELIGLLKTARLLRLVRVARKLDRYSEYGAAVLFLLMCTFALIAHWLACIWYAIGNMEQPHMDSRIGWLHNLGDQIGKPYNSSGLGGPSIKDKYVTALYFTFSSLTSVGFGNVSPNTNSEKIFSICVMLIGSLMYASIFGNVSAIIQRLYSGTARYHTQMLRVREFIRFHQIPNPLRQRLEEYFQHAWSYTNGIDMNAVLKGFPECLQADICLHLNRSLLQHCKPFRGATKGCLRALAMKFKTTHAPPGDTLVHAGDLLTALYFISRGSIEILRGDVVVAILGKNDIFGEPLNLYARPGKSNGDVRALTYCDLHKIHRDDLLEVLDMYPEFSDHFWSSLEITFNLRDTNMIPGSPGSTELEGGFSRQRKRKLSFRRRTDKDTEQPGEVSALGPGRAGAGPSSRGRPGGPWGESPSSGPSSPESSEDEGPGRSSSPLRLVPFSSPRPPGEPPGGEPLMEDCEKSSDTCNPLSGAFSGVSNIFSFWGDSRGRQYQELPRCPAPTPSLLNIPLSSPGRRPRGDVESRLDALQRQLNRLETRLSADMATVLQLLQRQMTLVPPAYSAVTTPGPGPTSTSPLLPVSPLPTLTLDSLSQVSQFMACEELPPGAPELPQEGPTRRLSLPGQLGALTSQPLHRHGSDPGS

On to `N#Cc1ccccn1`, for which the Potency entry in experiment [1], in experiment [2], in [3], in [4], in [5] and in experiment [7] was “inactive” each time. Besides, the Potency entry in experiment [8], in experiment [9] and in experiment [10] was “inactive” each time. In addition, the Potency result in experiment [6] was “inactive and 71 µM (active)”.

With `Cc1cccc(C)c1NC(=O)CN1CCCC1=O`, the Potency entry in experiment [1], in experiment [2], in experiment [3], in experiment [4], in experiment [5] and in experiment [6] was “inactive” in each case. Also, the Potency result in experiment [7], in experiment [8], in [9] and in experiment [10] was “inactive” each time.

In the case of `CN(C)NC(=O)CCC(=O)O`, the Potency entry in experiment [1], in experiment [2], in experiment [3], in experiment [4], in experiment [5] and in [6] was “inactive” in each case. For the same compound, the Potency result in experiment [7], in [8], in [9] and in experiment [10] was “inactive” throughout.

For the compound `CCCOC(=O)c1ccccc1C(=O)OCCC`, the Potency entry in experiment [1], in experiment [2], in experiment [3], in experiment [4], in [5] and in [9] was “inactive” throughout. The Potency result in experiment [10] was “inactive”. The Potency is 8.09 µM (active) and 8.94 µM (active) in [6]; 32.2 µM (active) and 35.6 µM (active) in experiment [7]; 2.03 µM (active) and 3.17 µM (active) in experiment [8].

Take `Cc1cccc(N)c1`: the Potency result in experiment [1], in experiment [2], in experiment [3], in experiment [4] and in experiment [9] was “inactive” in each case. Also, the Potency was 31.8 µM (active) and inactive in experiment [5]; 7.99 µM (active) and 45.1 µM (active) and 39.9 µM (active) in [6]; 8.96 µM (active) and 35.6 µM (active) in experiment [7]; 31.8 µM (active) and inactive and 31.7 µM (active) in [8]; 3.18 µM (active) and inactive in experiment [10].

Turning to `CNCC(O)c1ccc(O)cc1` (configuration not stated), the Potency entry in experiment [1], in experiment [2], in experiment [3], in [4], in [7] and in [8] was “inactive” throughout. The Potency result in experiment [9] and in [10] was “inactive” throughout. Further, the Potency is 39.9 µM (active) in [5]; 70.9 µM (active) and inactive in experiment [6].

For `Cc1cc(Cl)ccc1OC(C)C(=O)O` (configuration not stated), the Potency entry in [1], in experiment [2], in experiment [3], in [4], in [5] and in experiment [8] was “inactive” each time. Further, the Potency entry in experiment [9] and in experiment [10] was “inactive” throughout. Moreover, the Potency in experiment [6] is 78.3 µM (active) and inactive; in experiment [7] it was 44.1 µM (active) and inactive.

For `Nc1cc(Cl)cc(Cl)c1`, the Potency entry in experiment [1], in experiment [2], in experiment [3], in [4], in experiment [5] and in experiment [6] was “inactive” each time. In addition, the Potency result in experiment [7] and in experiment [9] was “inactive” in each case. In addition, the Potency in experiment [8] was 21.6 µM (active) and 28.3 µM (active).

Take `O=C/C=C/c1ccccc1`: the Potency result in experiment [1], in experiment [4], in experiment [5], in experiment [7], in experiment [9] and in [10] was “inactive” in each case. For the same compound, the Potency result was “inactive and 64 µM (active)” in experiment [2]; “inactive and 36 µM (active)” in [3]; “inactive and 79.6 µM (active)” in experiment [6]; “inactive and 39.9 µM (active)” in experiment [8].

With `C=CCN=C=S`, the Potency result in experiment [1], in [2], in [3], in [4], in experiment [5] and in experiment [7] was “inactive” throughout. In addition, the Potency entry in [8], in experiment [9] and in [10] was “inactive” in each case. Besides, the Potency in [6] is 40.8 µM (active) and inactive.

On to `[N-]=[N+]=CC(=O)OC[C@H](N)C(=O)O`, for which the Potency result in experiment [1], in experiment [2], in experiment [3], in experiment [4], in experiment [6] and in experiment [7] was “inactive” each time. In addition, the Potency result in experiment [8], in experiment [9] and in experiment [10] was “inactive” throughout. Moreover, the Potency result in [5] was “inactive and 30.9 µM (active)”.

`COP(=S)(OC)Oc1ccc(SC)c(C)c1`: the Potency result in [1], in experiment [2], in experiment [3], in experiment [4] and in [9] was “inactive” in each case. The Potency in [5] was 39.5 µM (active) and 39.9 µM (active); in [6], 1.57 µM (active) and 710 nM (active) and 1.1 µM (active); in experiment [7], 7.02 µM (active) and 6.33 µM (active) and 6.92 µM (active); in experiment [8], 1.98 µM (active) and 2.24 µM (active) and 1.62 µM (active).

On to `COC(=O)Nc1cccc(OC(=O)Nc2cccc(C)c2)c1`, for which the Potency entry in experiment [1], in [2], in experiment [3], in [4], in experiment [5] and in experiment [7] was “inactive” each time. In addition, the Potency entry in [9] and in experiment [10] was “inactive” throughout. For the same compound, the Potency in experiment [6] was 35.6 µM (active); in [8], 7.1 µM (active) and 17.8 µM (active).

Take `CCOP(=S)(OCC)Oc1cc(C)nc(C(C)C)n1`: the Potency in experiment [1] was 31.9 µM (active) and 71 µM (active) and inactive; in [3], 35.8 µM (active) and 56.4 µM (active); in experiment [4], “inactive and 8.71 µM (active)”; in [6] it was 56.7 µM (active) and 502 nM (active) and 692 nM (active); in [7], 35.8 µM (active) and 2.83 µM (active) and 2.45 µM (active); in experiment [8] it was 6.33 µM (active) and 4.07 µM (active). The Potency result in [2], in experiment [5] and in experiment [9] was “inactive” each time.

Take `CCCCC(CC)C(=O)Cl` (configuration not stated): the Potency result in experiment [1], in [2], in experiment [3], in experiment [4], in experiment [5] and in experiment [6] was “inactive” each time. The Potency entry in [7], in [9] and in [10] was “inactive” throughout. In addition, the Potency entry in experiment [8] is “inactive and 63.3 µM (active)”.

For the compound `O=C(O)C(Br)Br`, the Potency entry in experiment [1], in [2], in experiment [3], in experiment [4], in experiment [5] and in experiment [6] was “inactive” in each case. Besides, the Potency result in experiment [7], in [8], in [9] and in experiment [10] was “inactive” each time.

Turning to `N#Cc1cccc(C#N)c1`, the Potency result in experiment [1], in [2], in [3], in experiment [4], in experiment [6] and in experiment [7] was “inactive” throughout. Also, the Potency entry in [8], in [9] and in [10] was “inactive” each time. In addition, the Potency in [5] is 31.2 µM (active) and inactive.

Take `CN(C)C(=O)Nc1cccc(C(F)(F)F)c1`: the Potency result in experiment [1], in [2], in experiment [3], in experiment [4], in [5] and in experiment [6] was “inactive” throughout. Besides, the Potency result in [7], in experiment [9] and in [10] was “inactive” each time. Also, in experiment [8], the Potency is 2.88 µM (active) and 3.99 µM (active).
